Here are results for 40 compounds from the supplement of paper PMC12024424.

Counter-ions that a name gives are not always drawn.

In this experiment the test system is Staphylococcus aureus Sa2 (MRSA, cystic fibrosis isolate). Briefly: growth reduction vs untreated control (OD550); higher = stronger antibacterial activity. The following applies: 0.1 mM; 24 h. The protocol: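 Single-dose screen of the MedChem Express Drug Repurposing Library (0.1 mM, 1% DMSO) against planktonic MRSA S. aureus Sa2 (CF isolate) in TSB in 96-well plates, 37 °C aerobic, 24 h. Assays were run in triplicate and repeated twice.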
Take `Cc1ccc([C@@H]2O[C@H](CO)[C@@H](O)[C@H](O)[C@H]2O)cc1Cc1ccc(-c2ccc(F)cc2)s1` [Canagliflozin]: the growth reduction is 100%.

Compound `CC(C)(C)c1cc(-c2cc(-c3ccc(C(=O)O)cc3)ccc2OCCO)ccc1N1CCCC1` [Trifarotene] came in with a growth reduction of 100%.

The compound `OC(c1cc(C(F)(F)F)nc2c(C(F)(F)F)cccc12)C1CCCCN1` (stereo not given) [Mefloquine (hydrochloride)] displayed a growth reduction of 100%.

`CN(C)CCOc1ccc(/C(=C(/CCCl)c2ccccc2)c2ccccc2)cc1` [Toremifene (citrate)] registered a growth reduction of 100%.

Regarding `CS(=O)(=O)c1ccc([C@@H](O)[C@@H](CF)NC(=O)C(Cl)Cl)cc1` [Florfenicol], the growth reduction amounted to 100%.

Compound `CCc1cc(F)c2nc(N3CCC(NC4CCOCC4)CC3)c(-c3nc(C)no3)c(C)c2c1` returned a growth reduction of 100%.

On to `Clc1ccc(CO/N=C(\Cn2ccnc2)c2ccc(Cl)cc2Cl)c(Cl)c1` [Oxiconazole nitrate], for which the growth reduction was determined as 100%.

For the compound `Cc1ccc(-c2c(C(=O)CCl)n(CCCO)c3ncnc(N)c23)cc1`, the growth reduction was 99.8%.

The compound `C#C[C@]1(O)CC[C@H]2[C@@H]3CCc4cc(OC5CCCC5)ccc4[C@H]3CC[C@@]21C` [Quinestrol] yielded a growth reduction of 100%.

With `CCCCCCCCCCCC1=C(O)C(=O)C=C(O)C1=O` [Embelin], the growth reduction was found to be 100%.

`CC(C)N(CCCCOCC(=O)NS(C)(=O)=O)c1cnc(-c2ccccc2)c(-c2ccccc2)n1` [Selexipag] yielded a growth reduction of 100%.

`NC(=O)N1c2ccccc2C[C@H](O)c2ccccc21` [Eslicarbazepine] yielded a growth reduction of 92.7%.

`CCCCCCCCCCCCCCCCOP(=O)([O-])OCC[N+](C)(C)C` [Miltefosine] registered a growth reduction of 100%.

As to `CCCSc1nc(N[C@@H]2C[C@H]2c2ccc(F)c(F)c2)c2nnn([C@@H]3C[C@H](OCCO)[C@@H](O)[C@H]3O)c2n1` [Ticagrelor], the growth reduction came out at 100%.

Take `Cc1cc2c(F)c(Oc3ncnn4cc(OC[C@@H](C)OC(=O)[C@H](C)N)c(C)c34)ccc2[nH]1` [Brivanib (alaninate)]: the growth reduction stood at 100%.

`Cc1cc(Nc2ncnc3ccc(NC4=NC(C)(C)CO4)cc23)ccc1Oc1ccn2ncnc2c1` [Tucatinib] yielded a growth reduction of 91.9%.

As to `O=c1[nH]cnc2c1cnn2[C@@H]1O[C@H](CO)[C@@H](O)[C@H]1O` [Allopurinol riboside], the growth reduction is 99.9%.

In the case of `CC/C(=C(/c1ccc(/C=C/C(=O)O)cc1)c1ccc2[nH]ncc2c1)c1ccc(F)cc1Cl` [Brilanestrant], the growth reduction turned out to be 96.6%.

In the case of `CC(C)=CCC/C(C)=C/CC/C(C)=C/CSc1ccccc1C(=O)O` [Salirasib], the growth reduction stood at 100%.

In the case of `CC(O)c1cc(C(=O)N[C@@H](C)Cn2ccc(-c3ccc(C#N)c(Cl)c3)n2)n[nH]1` (stereo not given in full) [Darolutamide], the growth reduction came to 100%.

As for `C=C[C@@](C)(/C=C/c1ccc(O)cc1)CCC=C(C)C` [Bakuchiol], the growth reduction came to 100%.

`COc1cc2c(Nc3ccc(Cl)c(Cl)c3F)ncnc2cc1OC[C@@H]1C[C@@H]2CN(C)C[C@@H]2C1` [Tesevatinib]: the growth reduction came to 100%.

The compound `CCCCCOc1ccccc1/C(=C\SC)n1ccnc1` [Neticonazole (hydrochloride)] had a growth reduction of 100%.

Regarding `Cc1cc(C2CCCCC2)n(O)c(=O)c1` [Ciclopirox (olamine)], the growth reduction turned out to be 99.3%.

Compound `OCc1cc([C@@H](O)CNCCCCCCOCCOCc2c(Cl)cccc2Cl)ccc1O` [Vilanterol] returned a growth reduction of 99.9%.

As for `O=C(Nc1ccc([N+](=O)[O-])cc1Cl)c1cc(Cl)ccc1O` [Niclosamide], the growth reduction is 99.8%.

With `COc1ccc2c(c1OCc1ccccc1)C[C@@H](C(=O)O)N(C(=O)C(c1ccccc1)c1ccccc1)C2` [Olodanrigan], the growth reduction was 95.1%.

As to `C=C1C[C@H]2[C@@H]3CCC4=CC(=O)CC[C@@H]4[C@H]3CC[C@]2(C)[C@@]1(OC(C)=O)C(C)=O` [Nestoron], the growth reduction is 93.2%.

Turning to `COC(=O)N[C@H](C(=O)N1CCC[C@H]1c1nc(-c2ccc3c(c2)O[C@@H](c2ccccc2)n2c-3cc3cc(-c4c[nH]c([C@@H]5CCCN5C(=O)[C@@H](NC(=O)OC)C(C)C)n4)ccc32)c[nH]1)C(C)C` [Elbasvir], the growth reduction is 97.8%.

The compound `C=C[C@@H]1C[C@]1(NC(=O)[C@@H]1C[C@@H]2CN1C(=O)[C@H](C(C)(C)C)NC(=O)O[C@@H]1C[C@H]1CCCCCc1nc3ccc(OC)cc3nc1O2)C(=O)NS(=O)(=O)C1CC1` [Grazoprevir] returned a growth reduction of 100%.

`COc1cccc(-c2ccc(NC(=O)C3=C(C(=O)O)CCC3)c(F)c2)c1` [Vidofludimus] displayed a growth reduction of 93%.

The compound `C=CCc1ccc(O)c(-c2cc(CC=C)ccc2O)c1` [Magnolol] gave a growth reduction of 100%.

As for `CC(C)COc1ccc(CNC(=O)N(Cc2ccc(F)cc2)C2CCN(C)CC2)cc1` [Pimavanserin tartrate], the growth reduction was 100%.

Compound `CC(C)c1c(C(=O)Nc2ccccc2)c(-c2ccccc2)c(-c2ccc(F)cc2)n1CC[C@@H](O)C[C@@H](O)CC(=O)O` [Atorvastatin (hemicalcium salt)] yielded a growth reduction of 99.7%.

The compound `O=C(O)Cc1ccccc1Nc1c(Cl)cccc1Cl` [Diclofenac (diethylamine)] registered a growth reduction of 100%.

The compound `CC(C)/N=c1\cc2n(-c3ccc(Cl)cc3)c3ccccc3nc-2cc1Nc1ccc(Cl)cc1` [Clofazimine] displayed a growth reduction of 100%.

For the compound `CC(C)(C)Cn1c(N)nc2ccc(-c3[nH]c(C(C)(C)C)nc3-c3ccc(F)cc3)nc21` [Ralimetinib dimesylate], the growth reduction was determined as 100%.

`C=C[C@@H]1C[C@]1(NC(=O)[C@@H]1C[C@@H](Oc2ncc(OC)c3ccc(Cl)cc23)CN1C(=O)[C@@H](NC(=O)OC(C)(C)C)C(C)(C)C)C(=O)NS(=O)(=O)C1CC1` [Asunaprevir]: the growth reduction was 100%.

Compound `CC1(S(=O)(=O)O)CC(=O)c2ccccc2C1=O` (stereo not given) [Menadione bisulfite (sodium)] had a growth reduction of 99.5%.

For the compound `CC(C)COc1ccc(CNC(=O)N(Cc2ccc(F)cc2)C2CCN(C)CC2)cc1` [Pimavanserin], the growth reduction came to 100%.
